The results in this text go back to PubChem BioAssay AID2013 (Sanford-Burnham Center for Chemical Genomics, 2009).

SMILES strings stand for the structures. Values joined by “and” are separate entries in the source; they are usually repeats but may differ in a detail not shown here. Equal entries are not always repeated. Among all 290,000 compounds or so, about 370 (0.13%) were called active.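 The calls were made as follows: active = spots per cell inhibited over 60%, with over 100 cells counted and total cytoplasm intensity under 500,000; inconclusive = wells with under 100 cells, flagged as likely toxic; inactive = the rest.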 Only a selection was taken, and actives are over-represented in it overall. Results with a measured potency or affinity are listed apart.

The target of this experiment is G-protein coupled receptor 55 (Homo sapiens) (UniProt Q9Y2T6). Briefly: inhibition of LPI-stimulated GPR55 beta-arrestin translocation – imaging, U2OS, beta-arrestin-GFP, LPI agonist, primary screen (AID 2013).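 Also: U2OS cells stably carrying GPR55 and arrestin-GFP stimulated by 5 µM LPI near EC80; imaged beta-arrestin-GFP aggregate spots per cell after agonist stimulation; plate controls were LPI-stimulated DMSO wells for no effect and DMSO wells without LPI for full effect.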 The following applies: LPI antagonism, at 10 µM, active compounds read high.
G-protein coupled receptor 55 (Homo sapiens), sequence (Q9Y2T6 whole entry, looked up): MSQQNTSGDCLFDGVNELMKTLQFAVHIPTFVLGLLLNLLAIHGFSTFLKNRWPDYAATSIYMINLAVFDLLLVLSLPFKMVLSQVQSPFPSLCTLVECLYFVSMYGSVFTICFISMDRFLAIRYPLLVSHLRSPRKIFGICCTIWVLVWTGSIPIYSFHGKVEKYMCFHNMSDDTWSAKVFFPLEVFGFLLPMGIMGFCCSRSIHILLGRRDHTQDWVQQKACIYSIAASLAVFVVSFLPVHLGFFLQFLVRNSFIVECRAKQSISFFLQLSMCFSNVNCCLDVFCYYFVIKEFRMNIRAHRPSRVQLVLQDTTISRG
`C=CS(=O)(=O)c1ccc(Oc2ccc(S(=O)(=O)C=C)cc2)cc1`: the inhibition was 70.4% (active).
With `CCc1nnc(NS(=O)(=O)c2ccc(NC(=S)NC(=O)/C=C/c3ccc(OC)cc3)cc2)s1`, the inhibition is 10.6% (inactive).
On to `Cc1ccc(NC(=O)Nc2cc(Cl)ccc2C2COC(=O)C2=N)cc1` (centres undefined), for which the inhibition was 7.5% (inactive).
As for `Cc1cc(C(=O)NN)c(C)o1`, the inhibition is 1% (inactive).
Next, `COc1ccc(C2(C(=O)N3CCC(n4nc(-c5ccccc5)oc4=O)CC3)CC2)cc1`: 7.7% (inactive); `COc1ccccc1-c1c(-c2ccc(OCC(=O)NN)cc2O)n[nH]c1C(F)(F)F`: 4.3% (inactive); `O=C(O)CNS(=O)(=O)c1ccc(-c2ccccc2)cc1`: 75.2% (active).
As for `CCn1cnc2c1c(=O)n(Cc1ccc(C(=O)OC)cc1)c(=O)n2Cc1ccccc1`, the inhibition is 6% (inactive).
In the case of `COc1ccc2nc(NC(=O)CN(c3ccc(C)cc3)S(=O)(=O)c3c(C)nn(C)c3C)sc2c1`, the inhibition is 22.1% (inactive).
Take `Cc1c(N=C2N=C(NC(=O)NC(C)(C)C)c3ccccc32)c(=O)n(-c2ccccc2)n1C`: the inhibition was 1.4% (inactive).
With `CC(C)NC(=O)CN(CCc1ccccc1)S(C)(=O)=O`, the inhibition was 18.2% (inactive).
Take `CC(=O)NC1=NN(C(C)=O)C2(S1)C(=O)N(C(C)=O)c1ccc(C)cc12` (centres undefined): the inhibition is 7.7% (inactive).
As for `CN1CCN(CCCNC(=O)c2ccc(/C=C3\Sc4ccccc4N(Cc4ccc(F)cc4)C3=O)cc2)CC1`, the inhibition is 6.1% (inactive).
Take `CC1(C)CC(=O)C2=C(C1)N(c1cccc(O)c1)C1=C(C2)C(=O)CC(C)(C)C1`: the inhibition is 28.2% (inactive).
Regarding `Cc1cc2nc(-c3ccc[nH]c3=O)n(Cc3cccc(F)c3)c2cc1C`, the inhibition is 8.3% (inactive).
For `N=c1c2c(-c3ccccc3)c(-c3ccccc3)n(Cc3ccco3)c2ncn1CCCn1ccnc1`, the inhibition was 24.2% (inactive).
For the molecule `CCc1nnc(NS(=O)(=O)c2ccc(NC(=O)/C=C/c3ccc(F)cc3)cc2)s1`, the inhibition was 1.5% (inactive).
Regarding `COc1ccc(C)cc1NC(=O)c1ccc(OC(F)F)cc1`, the inhibition was 3.1% (inactive).
Take `COc1ccccc1NC(=O)CN1CCN(C2c3ccccc3-c3ccccc32)CC1`: the inhibition is 59.8% (inactive).
In the case of `CCN(CC)CCN(C(=O)c1ccc2c(c1)OCCO2)c1nc2cc(C)cc(C)c2s1` it was 9.6% (inactive); in that of `Brc1ccc(-c2nnc(Cc3ccccc3)o2)cc1`, -5.2% (inactive); in that of `Cc1nc([N+](=O)[O-])cn1CC(=O)Nc1ccc(F)c(Cl)c1`, 1.9% (inactive).
As for `CCOC(=O)c1c(N)sc(-c2ccccc2)c1C`, the inhibition is -6.5% (inactive).
In the case of `COc1ccccc1-c1c(-c2ccc(O)cc2O)n[nH]c1C(F)(F)F` it was 5.7% (inactive); in that of `CCOC(=O)c1c(-c2ccccc2)oc2ccc(O)c(CN3CCCC3)c12`, -1.6% (inactive).
In the case of `CC(/C=C\c1cccnc1)=C/C(=O)O` it was 13.6% (inactive) and 11.7% (inactive).
`CC1=Nc2cc(C(=O)NCCCOC(C)C)ccc2Sc2ccc(C)cc21`: the inhibition is 19.1% (inactive).
As for `CSc1nsc(SC)c1NC(=O)N1CCCCC1`, the inhibition was 3.9% (inactive).
For `COC(=O)c1[nH]c2ccccc2c1NC(=O)c1ccccc1[N+](=O)[O-]`, the inhibition was 12.4% (inactive).
Next, `CC1CCCN(C(=O)Cn2nnc(-c3ccccc3F)n2)C1` (centres undefined): 4.4% (inactive).
Consider `CN(C(=O)c1ccc(OC2CCN(Cc3ccccn3)CC2)cc1)C1CCCCC1`, for which the inhibition is -18.7% (inactive).
Next, `COc1ccc(C(=S)N2CCOCC2)cc1OC(=O)c1ccc([N+](=O)[O-])cc1[N+](=O)[O-]`: 6.8% (inactive).
As to `COc1cc(/C=C(\C#N)C(=O)NC2CCCCC2C)ccc1OS(=O)(=O)c1ccc(C)cc1` (centres undefined), the inhibition is 28.8% (inactive).
Consider `COc1ccc(C(=O)C2CCCN(C(=O)c3noc4c3CCCC4)C2)c(C)c1` (centres undefined), for which the inhibition was 15.3% (inactive).
In the case of `O=S(=O)(Nc1ccc(Cc2ccncc2)cc1)c1ccc(Br)cc1`, the inhibition was 2.9% (inactive).
For `CCCc1nc2c(=O)n(C)c(=O)nc-2n(C)n1`, the inhibition is -5.2% (inactive).
Regarding `OCCNc1cnc2ccccc2n1`, the inhibition is 12.6% (inactive).
Next, `CN(C)/C=N/c1nc2nccc(-c3ccccc3)n2n1`: -4.1% (inactive).
Next, `CC(C)(C)C(=O)COC(=O)c1cc(-c2ccncc2)nc2ccccc12`: 2.9% (inactive); `COc1ccc(OC)c(-n2c(=O)c3ccccc3c3ccccc3c2=O)c1`: 9.4% (inactive).
As to `Cc1c(Nc2cc(N3CCOCC3)c3nonc3c2[N+](=O)[O-])c(=O)n(-c2ccccc2)n1C`, the inhibition is 18.1% (inactive).
As to `COc1cc(/C=N/NC(=O)c2cc(C3CC3)[nH]n2)ccc1O`, the inhibition was 6.5% (inactive).
As to `O=C1CC(SC(=Nc2ccccc2)Nc2ccccc2)C(=O)N1c1cccc(Cl)c1` (centres undefined), the inhibition was 17.2% (inactive).
`O=C(NC1CCN(S(=O)(=O)c2ccccc2F)CC1)c1cccnc1`: the inhibition was -8.1% (inactive).
With `CCOC(=O)c1c(N)sc(C(O)(C(F)(F)F)C(F)(F)F)c1-c1ccc(Cl)cc1`, the inhibition is 5.7% (inactive).
With `O=S1(=O)Cc2cc3ccccc3cc2C1`, the inhibition was 16.4% (inactive).
As to `Cc1ccc(OCC(=O)N2c3ccccc3NC(=O)C2(C)C)c([N+](=O)[O-])n1`, the inhibition is 6.9% (inactive).
As to `O=C1CC(N2CCN(c3ccccn3)CC2)C(=O)N1c1ccc(Cl)cc1` (centres undefined), the inhibition was -0.1% (inactive).
`CC(=O)Nc1ccc(S(=O)(=O)NCCC(=O)N2CCc3ccccc32)cc1`: the inhibition is 2.8% (inactive).
In the case of `CCCN1C(=O)/C(=C/c2c(NCCCOCC)nc3c(C)cccn3c2=O)SC1=S` it was 8% (inactive); in that of `COc1ccc(CCN2C(=O)c3[nH]nc(-c4ccccc4O)c3C2c2cccc(Cl)c2)cc1` (centres undefined), 4.8% (inactive); in that of `O=C(c1cccnc1)N1CCN(C(=O)c2cccc(Cl)c2)CC1`, -12.2% (inactive).
`COc1cc(NC(=O)c2cc(C)no2)cc(OC)c1OC`: the inhibition is 3.4% (inactive).
On to `COc1ccc(S(=O)(=O)n2nc(-c3cc(OC)c(OC)c(OC)c3)cc2N)cc1OC`, for which the inhibition was -6.7% (inactive).
On to `CCOC(=O)CC1C(=O)NCCN1c1nc2ccc(C)cn2c(=O)c1/C=C1\SC(=S)N(CC(C)C)C1=O` (centres undefined), for which the inhibition was 26.9% (inactive).
Next, `CC(Nc1c([N+](=O)[O-])c(=O)oc2ccccc12)C(Cl)c1ccccc1` (centres undefined): 22% (inactive); `O=C(CC12CC3CC(CC(C3)C1)C2)NC(Cc1ccccc1)C(=O)O` (centres undefined): 10.7% (inactive).
With `COc1ccc(CNC(=O)CCc2c(C)nc3cc(-c4ccccc4OC)nn3c2C)cc1`, the inhibition is 12.4% (inactive).
As for `COCCCNC(=O)c1ccc2c3c(onc13)-c1ccccc1C2=O`, the inhibition was 84.1% (active).
Regarding `Cc1ccc(C(=O)Nc2ccccc2N2CCCCC2)cc1`, the inhibition was 0.4% (inactive).
With `COc1ccc(OC)c(CNc2c(C=O)c(=O)[nH]c3ccccc23)c1`, the inhibition was 1.2% (inactive).
With `Cn1c(C(=O)N[C@@H](Cc2ccccc2)C(=O)NCCC(=O)O)cc2cc(Cl)ccc21`, the inhibition was 2.2% (inactive).
Turning to `Cc1cc(NC(=O)NC2CCCN2S(=O)(=O)c2ccc(Cl)cc2)no1` (centres undefined), the inhibition is 8.3% (inactive).
In the case of `NC(=O)C1(N2CCCCC2)CCN(C2CC(=O)NC2=O)CC1` (centres undefined) it was 9.8% (inactive); in that of `O=C(Cn1c(=O)oc2ccccc21)N1CCCC1`, -1.8% (inactive); in that of `Cc1c(C(=O)NCc2ccc3c(c2)OCO3)sc2nc(-c3ccc(F)cc3)cn12`, 11.5% (inactive).
In the case of `C=CCNC(=O)c1ccc([N+](=O)[O-])c(Cl)c1` it was -0.3% (inactive); in that of `C=CCNC(=O)/C(C#N)=C/c1ccccc1[N+](=O)[O-]`, 13.3% (inactive).
`O=[N+]([O-])c1c(Nc2ccccn2)cc(Cl)c2nonc12`: the inhibition is 4.7% (inactive).
For the molecule `COc1cccc(NC(=O)CN(C)CC(=O)Nc2cccc(C(F)(F)F)c2)c1`, the inhibition was -8.3% (inactive).
Regarding `CCC(=O)N1CCc2cc(Br)cc(S(=O)(=O)NCCN3CCCCC3CC)c21` (centres undefined), the inhibition was 5.4% (inactive).
In the case of `CCn1nc([N+](=O)[O-])c2c(-c3nc4ccccc4o3)c(N)n(CCCOC)c2c1=O`, the inhibition was 98.4% (active).
Next, `O=Cc1cn(CC(=O)N2CCOCC2)c2ccccc12`: 6.5% (inactive); `CCCCCn1c(C(Cc2ccccc2)NC(=O)COC)nc2ccccc21` (centres undefined): 25.9% (inactive).
`CC(C)c1nc(N2CCN(C(=O)c3ccco3)CC2)c2c3c(sc2n1)CCCC3`: the inhibition was 98.6% (inactive).
For the molecule `Nc1c(O)ccc2c1C(=O)c1ccccc1C2=O`, the inhibition was -0.3% (inactive).
In the case of `COCCNC(=S)N(CCc1c(C)[nH]c2ccc(Cl)cc12)Cc1cccs1`, the inhibition was 21.1% (inactive).
Next, `CCN(CC)CCNC(=S)N1CCn2c(nc3ccccc32)C1`: 3.9% (inactive); `CCOc1cc(CNCCO)cc(Br)c1OCc1ccc(Cl)cc1Cl`: 11.8% (inactive); `COc1ccc(CCn2c(C)cc(C(=O)COC(=O)c3ccc(NC(=O)CC#N)cc3)c2C)cc1`: -0.8% (inactive).
Next, `O=S(=O)(CCC1CCCCN1)c1ccccc1` (centres undefined): 0.5% (inactive); `O=C(Nc1ccc2c(c1)OCCO2)NC1(C(F)(F)F)Oc2ccccc2O1`: -14.5% (inactive).
As to `O=C(NNc1c(Cl)cccc1Cl)c1ccno1`, the inhibition is 5% (inactive).
`CCOC(=O)C(C)(C)N(Cc1cccc(C)c1)S(=O)(=O)c1cccc([N+](=O)[O-])c1`: the inhibition was 9.3% (inactive).
As for `Cc1ccc(NC(=O)COc2nsnc2N2CCOCC2)cc1Cl`, the inhibition is -2.9% (inactive).
As for `CCCCOc1ccccc1NC(=O)c1ccc(=O)[nH]c1`, the inhibition is 2.2% (inactive).
For the molecule `CCOC(=O)c1c(CN(C)C)n(-c2ccccc2)c2cc(Br)c(O)cc12`, the inhibition was 3.4% (inactive).
In the case of `O=C(Nc1nnc(-c2ccccc2)o1)c1cc(Cl)sc1Cl` it was -2.3% (inactive); in that of `Cc1ccc(-n2nc(C)c(=O)c(-c3ccccc3)c2NC(=O)C(C)C)cc1`, 11.6% (inactive).

One may read the inhibition as the change of the read-out against control, counted positive when it falls.
